Experimental findings from PubChem BioAssay (NCI) are described below.

The panel holds about 83,000 compounds, 20% with a hit somewhere; the sample as a whole holds those more often.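 Testing used 96-well plates and a 48-hour single-concentration exposure. Example: -40 means 40% of the starting cells died.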 Values without a mark were called inactive. Calls of active or inactive are those of the source. How the source made its calls: active means growth percent below 10; inactive means the rest.

Some test systems named below: HCT-15 colon; HT29 colon; SNB-75 CNS; SNB-19 CNS; U251 CNS; PC-3 prostate; SK-MEL-5 melanoma; UACC-62 melanoma; LOX IMVI melanoma; SK-MEL-28 melanoma; SK-MEL-2 melanoma; EKVX NSCLC; SN12C renal; TK-10 renal; ACHN renal; CAKI-1 renal; A498 renal; CCRF-CEM leukemia; MOLT-4 leukemia; UO-31 renal.
Holding throughout (experiment): NCI-60 one-dose screen, 48 h (100 = growth as untreated, 0 = no growth, -100 = all killed)
What all share (conditions): 10 µM unless noted

With `O=C1c2c(c3c4ccccc4[nH]c3c3ccc4ccccc4c23)C(=O)N1CCN1CCCCC1`, the growth with HCT-15 colon was 25%; in the test with HT29 colon, 11.8%; in the test on SNB-75 CNS, 52.6%; in the test on SNB-19 CNS, 42.4%; in the test with U251 CNS, 10.8%; in the test with PC-3 prostate it was 53.3%. For the same compound, the growth is 55.4% with SK-MEL-5 melanoma; 42.8% in the test on UACC-62 melanoma; 30.2% in the test on LOX IMVI melanoma; 98.1% in the test with SK-MEL-28 melanoma; 90.5% with SK-MEL-2 melanoma; 75.5% in the test with EKVX NSCLC. For the same compound, the growth with SN12C renal was 22.6%; in the test with TK-10 renal, 87.4%; with ACHN renal, 12.7%; with CAKI-1 renal it was 24.7%; with A498 renal, 45.7%; in the test on CCRF-CEM leukemia it was 3.2% (active). The growth in the test on MOLT-4 leukemia was 7.16% (active).

Regarding `CCn1c(=S)[nH]c2c(=O)n(C)c(=O)n(C)c21`, the growth with HCT-15 colon is 101%; in the test on HT29 colon, 112%; with SNB-75 CNS, 96.2%; in the test with SNB-19 CNS it was 100%; with U251 CNS, 95.9%; in the test with PC-3 prostate it was 100%. In addition, the growth with SK-MEL-5 melanoma was 106%; in the test with UACC-62 melanoma, 116%; with LOX IMVI melanoma it was 98.8%; with SK-MEL-28 melanoma, 109%; in the test on SK-MEL-2 melanoma, 103%; in the test on EKVX NSCLC, 95.1%. Also, the growth is 101% in the test with SN12C renal; 108% in the test on TK-10 renal; 97.6% with ACHN renal; 102% with CAKI-1 renal; 113% in the test with A498 renal; 102% with CCRF-CEM leukemia. For the same compound, in the test on MOLT-4 leukemia, the growth was 98.2%.

Consider `CCOC(=O)C(=Cc1cccc(Cl)c1)C(=O)OCC`, for which the growth was -51.1% (active) with HCT-15 colon; -62.5% (active) with HT29 colon; 35.3% in the test on SNB-75 CNS; 51.5% in the test with SNB-19 CNS; 26.6% with U251 CNS; 25.2% in the test with PC-3 prostate. Besides, the growth was 53.5% in the test with SK-MEL-5 melanoma; -9.18% (active) with UACC-62 melanoma; -65.1% (active) in the test with LOX IMVI melanoma; -39% (active) in the test on SK-MEL-28 melanoma; 25.3% with SK-MEL-2 melanoma; 78.7% in the test on EKVX NSCLC. Also, the growth in the test with SN12C renal was 33.3%; in the test with UO-31 renal it was -56.2% (active); in the test on TK-10 renal it was 3.56% (active); with ACHN renal it was -72.9% (active); in the test on CAKI-1 renal, 61.5%; with CCRF-CEM leukemia it was -1.23% (active). Further, in the test on MOLT-4 leukemia, the growth is 13.4%.

For `COc1ccc2nc(NC(=O)CSc3nnc4n3S(=O)(=O)c3ccccc3N4C)sc2c1`, the growth in the test on HCT-15 colon was 101%; in the test with HT29 colon, 114%; in the test with SNB-75 CNS it was 93.5%; in the test on SNB-19 CNS it was 112%; with U251 CNS it was 102%; in the test with PC-3 prostate it was 94.7%. Further, the growth is 95.1% in the test on SK-MEL-5 melanoma; 87.3% in the test with UACC-62 melanoma; 92% in the test on LOX IMVI melanoma; 117% in the test on SK-MEL-28 melanoma; 50.6% in the test with SK-MEL-2 melanoma; 106% in the test on EKVX NSCLC. The growth was 99.5% with SN12C renal; 140% with TK-10 renal; 100% in the test with ACHN renal; 98.3% in the test with CAKI-1 renal; 121% in the test on A498 renal; 4.33% (active) with CCRF-CEM leukemia. The growth in the test with MOLT-4 leukemia was 71.5%.

In the case of `N=C(N)c1ccc(-c2ccc(-c3ccc(Cl)cc3)s2)nc1`, the growth in the test with HCT-15 colon was -78.1% (active); with HT29 colon, -38.1% (active); with SNB-75 CNS, 95.8%; with SNB-19 CNS, 49.9%; in the test on U251 CNS, -68.1% (active); in the test on PC-3 prostate, -75.3% (active). Besides, the growth in the test with SK-MEL-5 melanoma was 82.8%; with UACC-62 melanoma it was 89.9%; with LOX IMVI melanoma, -89% (active); in the test on SK-MEL-28 melanoma it was 108%; in the test on SK-MEL-2 melanoma it was 103%; in the test with EKVX NSCLC, 59.1%. Moreover, the growth is 52.5% in the test with SN12C renal; 103% in the test with TK-10 renal; -75.9% (active) in the test with ACHN renal; -65% (active) in the test on CAKI-1 renal; 84.5% in the test on A498 renal; -45.8% (active) in the test with CCRF-CEM leukemia. The growth in the test on MOLT-4 leukemia is -57.8% (active).

For the compound `Brc1ccc(-n2cc(-c3nn[nH]n3)c(-c3cccs3)n2)cc1`, the growth in the test on HCT-15 colon is 95.3%; with HT29 colon, 113%; with SNB-75 CNS, 92.5%; with SNB-19 CNS it was 90.9%; with U251 CNS, 93%; in the test with PC-3 prostate, 98.9%. Further, the growth in the test with SK-MEL-5 melanoma is 101%; in the test with UACC-62 melanoma, 92.7%; in the test with LOX IMVI melanoma it was 101%; in the test with SK-MEL-28 melanoma it was 103%; in the test with SK-MEL-2 melanoma, 101%; in the test on EKVX NSCLC it was 90.5%. Also, the growth with SN12C renal is 88.9%; in the test with UO-31 renal, 63.7%; in the test with TK-10 renal it was 104%; in the test on ACHN renal, 89.4%; in the test with CAKI-1 renal, 91.1%; in the test on CCRF-CEM leukemia it was 103%. Also, the growth with MOLT-4 leukemia is 101%.

Consider `O=C(CCC(=O)N/N=C/c1ccccc1O)N/N=C/c1ccccc1O`, for which the growth was 22.5% with HCT-15 colon; 84.1% with HT29 colon; 78.6% in the test with SNB-75 CNS; 57.9% in the test on SNB-19 CNS; 26% in the test on U251 CNS; 31.1% with PC-3 prostate. The growth is 36.3% with SK-MEL-5 melanoma; 24.9% in the test with UACC-62 melanoma; 21% in the test with LOX IMVI melanoma; 45.2% in the test on SK-MEL-28 melanoma; 69.7% in the test on SK-MEL-2 melanoma; 41.1% in the test on EKVX NSCLC. For the same compound, the growth in the test on SN12C renal is 70.2%; with TK-10 renal, 44%; in the test on ACHN renal, 18.7%; in the test on CAKI-1 renal it was 27.7%; with A498 renal, 80%; in the test with CCRF-CEM leukemia, 25%. For the same compound, the growth in the test on MOLT-4 leukemia was 18.1%.

Regarding `O=C(Nc1ccc(-c2nc(N3CCOCC3)c3cccn3n2)cc1)Nc1cccnc1`, the growth is 6.69% (active) with HCT-15 colon; 7.6% (active) in the test on HT29 colon; -26.5% (active) with SNB-75 CNS; 5.92% (active) with SNB-19 CNS; 7.85% (active) with U251 CNS; 3.8% (active) with PC-3 prostate. The growth was -71.5% (active) in the test with SK-MEL-5 melanoma; -28.6% (active) in the test with UACC-62 melanoma; -1.37% (active) with LOX IMVI melanoma; -17.3% (active) in the test with SK-MEL-28 melanoma; -4.42% (active) in the test on SK-MEL-2 melanoma; -13.5% (active) in the test with EKVX NSCLC. The growth with SN12C renal is 6.41% (active); with TK-10 renal, -17.4% (active); in the test on ACHN renal, -5.66% (active); with CAKI-1 renal, 8.83% (active); with A498 renal, -35% (active); with CCRF-CEM leukemia, 12.6%. Moreover, the growth in the test with MOLT-4 leukemia is 5.84% (active).
